Results on 3 molecules are retold here after PubChem BioAssay (NCATS).

A short description of assay [1]: KB-8-5-11 Cancer Cell Toxicity qHTS against the NCATS CANVASS Library (AID 1347364). Note: nearly all actives have a fitted effect of over 75% in size. The following applies: KB-8-5-11 MDR cells viability, CellTiter-Glo, 72 h; series mostly up to 46.1 µM. The method in brief:
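Luminescent ATP signal (CellTiter-Glo, 10 min at room temperature) measured cell survival of KB-8-5-11 after 72 hr compound treatment. For confirmation, the cells were also grown with 1uM tariquidar.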
On the technique in general: Quantitative high-throughput screening tests each substance at several concentrations.

The nature of assay [2]: SDT Cancer Cell Toxicity qHTS against the NCATS CANVASS Library (AID 1347365).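 Note: SDT canine glioma cells 500 per well in 1536 well plates; nearly all actives have a fitted effect of over 60% in size.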 The settings on record: SDT dog glioma viability, ATP luminescence, 72 h; series mostly up to 46.1 µM. The method in brief: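 Canine SDT glioma cell toxicity was scored by ATP-dependent luminescence after a 72 hr incubation with an 11-point compound series.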
The nature of assay [3]: KB-3-1 Cancer Cell Toxicity qHTS against the NCATS CANVASS Library (AID 1347366). Note: nearly all actives have a fitted effect of over 75% in size. The following applies: KB-3-1 viability, CellTiter-Glo luminescence, 72 h; series mostly up to 46.1 µM. Summed up:
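Luminescence from CellTiter-Glo (10 min, room temperature) measured KB-3-1 viability after 72 hr compound exposure at 37C. Cells were seeded at 500/well and tested in an 11-point series.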

The nature of assay [4]: qHTS for ATAD5 Agonist screened against the NCATS CANVASS Library (AID 1347367).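 Note: luciferase reporter driven by ATAD5 which rises upon DNA damage.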 The following applies: HEK293T ATAD5-luciferase reporter, luminescence, 16 h; series mostly up to 46.1 µM. Summed up: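 HEK293T-ATAD5 luc reporter; 2000 cells/well; 5hr settle; cpd 11-pt qHTS; 16hr 37C 5% CO2 dark; viability by CellTiter-Fluor (AFC fluorescence); then luciferase luminescence, 30min RT.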

Assay [5] is described as follows: G06 Cancer Cell Toxicity qHTS against the NCATS CANVASS Library (AID 1347368). Note: nearly all actives have a fitted effect of over 60% in size. The settings on record: G06 dog glioma cells, viability ATP luminescence, 72 h; series mostly up to 46.1 µM. Summed up:
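Quantitative HTS in G06 cells (dog glioma): 72 hr treatment, 11 concentrations, then ATP-based luminescent viability readout; bortezomib 0.1 nM–4.6 uM final as reference.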

Assay [6] is described as follows: MCF7 Cancer Cell Toxicity qHTS against the NCATS CANVASS Library (AID 1347369). The following applies: MCF7 viability, ATP luminescence (CellTiter-Glo), 72 h; at 46 µM (top of the series). The method in brief: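 Cells seeded at 500/well, then compound pinned. Plates incubated 72 hr at 37C, 5% CO2. CellTiterGlo added; luminescence read.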
Assay [7] can be described thus: qHTS for ATAD5 Antagonist screened against the NCATS CANVASS Library (AID 1347370).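 Note: HEK293T cells carrying an ATAD5 luciferase reporter co-treated with 10 µM 5-fluorouridine; nearly all actives have a fitted effect of over 65% in size.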 The settings on record: HEK293T-ATAD5-luc, 5-FUrd stimulated, luminescence, 16 h; series mostly up to 46.1 µM. The method in brief: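 HEK293T-ATAD5 luc reporter, 2000 cells/well; 5hr attach; cpd + 10 uM 5-FUrd; 16hr 37C, 5% CO2. Readouts: CellTiter-Fluor fluorescence (1hr), then Amplite luciferase luminescence (30min RT).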

The nature of assay [8]: J3T Cancer Cell Toxicity qHTS against the NCATS CANVASS Library (AID 1347371). The following applies: J3T dog glioma viability, ATP luminescence, 72 h; series mostly up to 46.1 µM. Summed up: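 ATP-based cytotoxicity in canine J3T cells: 72 hr exposure at 37C, 11-point titration, CellTiterGlo luminescent detection.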
Assay [9] addresses Nuclear receptor subfamily 1 group I member 3 (Homo sapiens) (UniProt Q14994). Put plainly: qHTS for Constitutive Androstane Receptor (CAR) Antagonist screened against the NCATS CANVASS Library (AID 1347372).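 Note: cells stimulated with 50 nM CITCO agonist so inhibition reflects antagonism; luciferase from CYP2B6 promoter reporter driven by hCAR in HepG2 cells.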 The settings on record: HepG2-hCAR-CYP2B6 luciferase, CITCO-stimulated antagonist mode; series mostly up to 46.1 µM. Summed up: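 Cells were seeded and left 4hr to attach, then received compound at 11 concentrations and 50 nM CITCO. Following 24hr incubation, fluorescence viability and luciferase luminescence were read sequentially.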

Assay [10] has the same target. Put plainly: qHTS for Constitutive Androstane Receptor (CAR) Agonist screened against the NCATS CANVASS Library (AID 1347373).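 Note: every well also contained 1.5 µM PK11195 alongside the test compound.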 The settings on record: HepG2-hCAR-CYP2B6 luciferase reporter, ONE-Glo luminescence; series mostly up to 46.1 µM. The method in brief:
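In an 11-point concentration series, compounds were incubated 24hr with HepG2 cells carrying hCAR and a CYP2B6-2.2kb reporter, with PK11195 at 1.5uM final. A CellTiter-Fluor viability read preceded the ONE-Glo luminescence read.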

Assay [11] is described as follows: qHTS for Hypoxia signaling pathway (HIF-1) agonists against the NCATS CANVASS Library (AID 1347375). The following applies: HRE-bla ME-180 cells, HIF-1 beta-lactamase reporter, 17 h; series mostly up to 38.3 µM. Summed up:
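An HRE-beta-lactamase ME-180 line is exposed for 17 h to an 11-point compound series, then read by CCF4-AM FRET. Cytotoxicity is measured in parallel in the same wells with CellTiter-Glo, and autofluorescence is checked separately.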

Assay [12] is described as follows: 10-beta competent E. coli microbial cell viability qHTS against the NCATS CANVASS Library (AID 1347376). The following applies: E. coli 10-beta viability, BacTiter-Glo ATP luminescence, overnight; series mostly up to 46.1 µM. Summed up:
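Overnight 37C exposure of 10-beta E. coli (0.2 OD) to an 11-point concentration series; ATP-based luminescence after 20 min room-temperature reagent incubation; daunomycin as control.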

Assay [13] in a line: qHTS for H2AX Agonists against the NCATS CANVASS Library (AID 1347378).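 Note: phospho-H2AX S139 level in CHO-K1 lysates by TR-FRET emission ratio.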 The following applies: CHO-K1 H2AX phosphorylation, HTRF TR-FRET, 3 h; series mostly up to 76.9 µM. Summed up:
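CHO-K1, 1000 cells/well, o/n 37C; cpd several conc, 3 hr 37C, 0.76% DMSO; lyse 30 min RT; cryptate anti-pH2AX(S139) + d2 anti-H2AX, 24 hr RT; HTRF 665/620.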

The nature of assay [14]: qHTS for Inflammasome Signaling Inhibitors: IL-1-beta AlphaLISA screen against the NCATS CANVASS Library (AID 1347379).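 Note: human THP-1 cells primed with LPS then triggered with ATP.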 The following applies: THP-1 LPS/ATP, IL-1B AlphaLISA secretion, 16 h; series mostly up to 57.5 µM. The method in brief: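 THP-1, 1 hr compound pre-incubation, then LPS 250 ng/mL + ATP 1.25 mM (final); 16 hr total with compound; IL-1B AlphaLISA, ex 680/em 615 nm; 11-point qHTS, up to 57.5 uM final.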

A short description of assay [15]: qHTS for Antimalaria activity screened against the NCATS CANVASS Library (AID 1347380).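 Note: Plasmodium falciparum strain Dd2 asexual parasites grown in red blood cells; nearly all actives have a fitted effect of over 40% in size.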 The settings on record: P. falciparum Dd2 growth, SYBR Green fluorescence, 72 h; series mostly up to 28.7 µM. The method in brief: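 Measures proliferation or cytotoxicity against Dd2 blood stages in 72 h cultures, 11-point qHTS dosing, with SYBR Green fluorescence as read-out; dihydroartemisinin titration served as control.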

Assay [16] is described as follows: Inflammasome Signaling qHTS Counterscreen: IL-1-beta AlphaLISA counterscreen against the NCATS CANVASS Library (AID 1347381).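 Note: cell-free check with purified IL-1β in medium and no THP-1 cells.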 The settings on record: Purified IL-1beta AlphaLISA signal interference counterscreen; series mostly up to 57.5 µM. Summed up:
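Here, no cellular stimulation occurs; compounds in an 11-point series meet 4 pg purified IL-1-beta directly. Bead-based AlphaLISA detection follows (1 h acceptor/antibody, then 30 min donor, dark, room temperature), with excitation at 680 nm.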

Assay [17] has as its target Luciferin 4-monooxygenase (Photinus pyralis) (UniProt P08659). The experiment in a line: Firefly luciferase counterscreen qHTS: Assay Interference Panel against the NCATS CANVASS Library (AID 1347363). The following applies: purified firefly luciferase, luminescence inhibition, 5 min; series mostly up to 57.5 µM. The method in brief: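 Purified P. pyralis luciferase was added to compounds (11-point series) preincubated 15 min at room temperature with substrate containing 0.013 mM D-luciferin and 0.013 mM ATP; luminescence was read after 5 min.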
Background: A counterscreen serves to expose hits that act by an unwanted route or on another target.

Assay [18] is described as follows: qHTS for Hypoxia signaling pathway (HIF-1) antagonists against the NCATS CANVASS Library (AID 1347374). Note: potency is the fitted concentration of half-maximal effect; nearly all actives have a fitted effect of over 60% in size. The following applies: HRE-bla ME-180 cells, HIF-1 beta-lactamase reporter, CoCl2. Summed up: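 Beta-lactamase reporter under HRE control in ME-180 cells; CoCl2 stimulus (60 uM solution as added), compounds 11-pt qHTS, 17 h 37C. CCF4 dye 2 h RT, 460/530 nm emission. CellTiter-Glo viability in same wells.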

Assay [19] in a line: DH5-alpha competent E. coli microbial cell viability qHTS against the NCATS CANVASS Library (AID 1347377). The following applies: BacTiter-Glo ATP luminescence, overnight; series mostly up to 46.1 µM. The method in brief:
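Overnight incubation at 37C, 5% CO2 of E. coli DH5-alpha (diluted to 0.2 OD) with compounds precedes BacTiter-Glo addition. Luminescence, acquired after 20 min at room temperature, reflects viable-cell ATP.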

For assay [20], the system named is NAD(P)H diaphorase (Clostridium kluyveri). The experiment in a line: Diaphorse counterscreen qHTS: Assay Interference Panel against the NCATS CANVASS Library (AID 1347362). The settings on record: Diaphorase enzyme, resazurin to resorufin fluorescence; series mostly up to 57.5 µM. Summed up:
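Clostridium kluyveri diaphorase in PBS with 0.01% Tween-20 was preincubated 15 min at room temperature in the dark with compounds (11-point series). Resorufin fluorescence (ex 525/20, em 598/25) was read 5 min after adding resazurin/NADH.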

SMILES strings stand for the structures. Records with an inconclusive call do not appear. Activity calls are given as the source filed them. Calls come from the whole dose curve; as a rule, active = well fitted curve in the direction sought with a large enough effect; inconclusive = small, poorly fitted or top-dose-only effect, or another doubt; inactive = no such curve, though single readings can be large; an effect the other way counts as inactive or inconclusive.

Nuclear receptor subfamily 1 group I member 3 (Homo sapiens), sequence (Q14994 whole entry, looked up): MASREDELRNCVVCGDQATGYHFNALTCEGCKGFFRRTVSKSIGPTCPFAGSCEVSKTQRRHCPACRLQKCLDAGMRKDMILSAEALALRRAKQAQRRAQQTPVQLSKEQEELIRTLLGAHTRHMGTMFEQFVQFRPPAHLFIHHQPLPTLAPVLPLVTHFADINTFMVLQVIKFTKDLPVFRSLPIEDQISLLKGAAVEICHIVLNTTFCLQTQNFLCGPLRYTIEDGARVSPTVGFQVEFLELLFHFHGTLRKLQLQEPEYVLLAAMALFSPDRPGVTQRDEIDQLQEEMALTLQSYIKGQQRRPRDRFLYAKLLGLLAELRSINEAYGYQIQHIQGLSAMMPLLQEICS
Luciferin 4-monooxygenase (Photinus pyralis), sequence (P08659 whole entry, looked up): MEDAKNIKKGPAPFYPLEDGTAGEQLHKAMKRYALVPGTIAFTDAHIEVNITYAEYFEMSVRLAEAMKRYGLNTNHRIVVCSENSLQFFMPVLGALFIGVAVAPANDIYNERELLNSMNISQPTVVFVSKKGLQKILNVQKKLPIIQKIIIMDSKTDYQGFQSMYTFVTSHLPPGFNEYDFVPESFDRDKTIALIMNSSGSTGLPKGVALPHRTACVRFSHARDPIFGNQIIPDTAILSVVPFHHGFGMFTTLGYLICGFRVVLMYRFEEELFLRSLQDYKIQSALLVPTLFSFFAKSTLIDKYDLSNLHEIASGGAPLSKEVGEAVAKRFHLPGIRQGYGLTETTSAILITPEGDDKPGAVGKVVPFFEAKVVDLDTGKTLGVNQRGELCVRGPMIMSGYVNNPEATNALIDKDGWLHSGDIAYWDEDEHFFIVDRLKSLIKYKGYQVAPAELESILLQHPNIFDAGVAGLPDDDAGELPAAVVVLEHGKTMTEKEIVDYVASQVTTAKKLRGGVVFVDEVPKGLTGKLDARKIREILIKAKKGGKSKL

`O=c1cc(-c2ccccc2)oc2cc(O)c(O)c(O)c12`: the molecule was classed as inactive in [1], in assay [2], in assay [3], in assay [4], in assay [5] and in [6]. Besides, the result in assay [7], in [8], in assay [9], in assay [10], in assay [11] and in assay [12] was inactive. For the same molecule, the molecule was called inactive in assay [13], in [14], in assay [15] and in [16].
For the molecule `O=C(O)C(O)Cc1ccc(O)c(O)c1` (stereo unspecified), the molecule was classed as inactive in assay [17], in assay [1], in assay [2], in [3], in assay [4] and in [5]. Also, the call in [7], in assay [8], in assay [9], in [10], in [11] and in assay [12] was inactive. For the same molecule, the molecule was called inactive in [19], in assay [13], in assay [14] and in [16]. For the same molecule, the Potency in [18] was 8.38 µM (active).
On to `COC(=O)[C@@H]1[C@H]2C[C@H]3c4[nH]c5ccccc5c4CCN3C[C@@H]2CC[C@@H]1O`, for which the result in assay [20], in assay [17], in [1], in assay [2], in assay [3] and in assay [4] was inactive. In addition, the molecule was classed as inactive in assay [5], in [6], in assay [7], in [8], in assay [9] and in assay [10]. Moreover, the call in assay [12], in assay [19], in assay [13], in assay [14], in assay [15] and in [16] was inactive.
